Test results from PubChem BioAssay AID449762 (Southern Research Specialized Biocontainment Screening …, 2010).
The whole screen tested about 330,000 compounds, of which about 1,900 (0.58%) were called active. Not shown: some 4% with an inconclusive outcome. These entries were drawn from the full list. Measured potencies and affinities stand elsewhere. Unmarked numbers belong to inactive results. Rule as the data show it: inconclusive = inhibition above about 70% without an active follow-up result; inactive = below that.

Assay: M. tuberculosis growth inhibition, HTS (AID 449762);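 also: bacterial growth assessed after seven days of incubation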
Conditions: M. tuberculosis H37Rv growth inhibition, 7H9 media; at 25 µM; active compounds read high

| SMILES | inhibition [%] |
| --- | --- |
| COc1ccc(C2C(C(=O)Nc3ccccn3)=C(C)Nc3ncnn32)c(OC)c1 (centres undefined) | -4.42 |
| COc1ccc(OC)c(-c2csc(NC(=O)CSc3ccccc3)n2)c1 | -4.32 |
| COc1ccc(CC(=O)Nc2ccc(S(=O)(=O)Nc3onc(C)c3C)cc2)cc1OC | 5.55 |
| COc1ccc(NC(=O)COC(=O)CCCc2c[nH]c3ccccc23)cc1 | 37.6 |
| COc1ccc(C2NN=C(c3c[nH]c4ccccc34)C2O)cc1 (centres undefined) | 4.48 |
| O=C(COC(=O)c1ccc2c(c1)C(=O)N(CCc1ccccc1)C2=O)Nc1ccc(OC(F)F)cc1 | -2.61 |
| CCC(CO)(C(=O)OC1C[N+]2(C)CCC1CC2)c1ccccc1 (centres undefined) | -13.2 |
| CCOC(=O)N1CCN(Cc2ccc(O)c3ncccc23)CC1 | 55.4 |
| OCCN1CCN(Cc2cc(Cl)c3cccnc3c2O)CC1 | 6.31 |
| CC(=O)Nc1ccc(S(=O)(=O)NCCc2c[nH]c3ccc(C)cc23)cc1 | 0.51 |
| COc1ccc(CNC(=O)[C@@H]2CC=C[C@@H]3CCN(Cc4ccc(Cl)c(Cl)c4)C(=O)[C@@H]32)cc1 | 18.4 |
| COc1ccc(OCCCCN(C)Cc2ccccc2)cc1 | 13.7 |
| O=C(NNC(=S)Nc1ccccc1)c1ccncc1 | 7.24 |
| CCOc1ccc(C2c3[nH]c4ccccc4c3CCN2Cc2cccn2-c2ncccn2)cc1 (centres undefined) | 67.7 |
| COc1cccc(C2c3[nH]c4ccccc4c3CCN2Cc2cccn2-c2ncccn2)c1 (centres undefined) | 2.06 |
| Cc1ccc(CNC(=O)CSCc2cccc(F)c2)cc1 | 12.3 |
| CNC(=S)N/N=C/c1c(C)nn(-c2ccc(F)cc2)c1Cl | 6.49 |
| CC1=C(C)CC(C(=O)Nc2nccs2)C(C(=O)O)C1 (centres undefined) | -4.95 |
| S=c1nccc(-c2ccc(Cl)cc2)[nH]1 | 54.5 |
| S=c1nccc(-c2ccc3c(c2)CCO3)[nH]1 | 3.97 |
| COc1ccc(C2C(C#N)=C(N)Oc3cc(C)n(Cc4ccncc4)c(=O)c32)cc1 (centres undefined) | -7.68 |
| O=C(CCn1cnc2ccccc2c1=O)Nc1ccc2c(c1)OCCO2 | -3.32 |
| CCN(CC)c1ccc2c(Cl)cc(=O)oc2c1 | 5.83 |

| SMILES | inhibition [%] |
| --- | --- |
| CCN(CC)c1ccc2c(C)c(Cl)c(=O)oc2c1 | -3.19 |
| Cc1nc(C)c(C(=O)OCC(=O)NCc2ccccc2Cl)s1 | 3.01 |
| CCOC(=O)c1cnc2ccc(OCC)cc2c1N1CCN(c2ccccc2OC)CC1 | 63.7 |
| CCOC(=O)c1cnc2ccc(OCC)cc2c1N1CCN(C)CC1 | 4.95 |
| C=CCN(CC(=O)NCc1ccccc1)C(=O)c1csnn1 | -1.06 |
| O=C(O)C1CC=CCC1C(=O)NCCCN1CCCC1=O (centres undefined) | -30.3 |
| O=[N+]([O-])c1ccc2nc(-[n+]3c(-c4ccccc4)cc(-c4ccccc4)cc3-c3ccccc3)[nH]c2c1 | 27.2 |
| O=C(O)c1ccc(-[n+]2c(-c3ccccc3)cc(-c3ccccc3)cc2-c2ccccc2)cc1 | -13.1 |
| Cc1ccc(-c2cc(-c3ccc(C)cc3)[n+](-c3ccc(C(=O)O)cc3)c(-c3ccc(C)cc3)c2)cc1 | 6.26 |
| Cc1ccc(-c2cc(-c3ccccc3)cc(-c3ccccc3)[n+]2-c2ccc(C(=O)O)cc2)cc1 | -6.06 |
| O=C([O-])c1ccc(-[n+]2c(-c3ccccc3)cc(-c3ccccc3)cc2-c2ccccc2)cc1 | 55.9 |
| O=[N+]([O-])c1ccc(-[n+]2c(-c3ccccc3)cc(-c3ccccc3)cc2-c2ccccc2)cc1 | 8.42 |
| CC(C)(C)OC(=O)[C@H](Cc1ccccc1)NC(=O)c1nc[nH]c1C(=O)N[C@@H](CCCCN)C(=O)OC(C)(C)C | -1.19 |
| CC(Cc1ccco1)NC(=O)c1ccc(C(F)(F)F)cc1 (centres undefined) | 4.71 |
| COc1ccc(Cl)cc1NC(=O)NCCN1CCNC1=O | 0.11 |
| COc1ccc(/C(N)=N/OC(=O)CCCc2ccccc2)cc1OC | 14.8 |
| O=C(O)c1cccc(NC(=O)c2cc(S(=O)(=O)N3CCOCC3)cs2)c1 | -7.54 |
| CCOC(=O)N1CCC(N(CCN(C)C)C(=S)Nc2ccccc2OCC)CC1 | 7.57 |
| CC1CCC(NCc2ccco2)CC1 (centres undefined) | -0.39 |
| CCC1=C(OC(=O)N(CC)CC)N2C(=O)OC(=NCCc3c[nH]c4ccccc34)[C@]2(Cc2ccccc2)[C@H]2C1=CC[C@H]1C(=O)N(C)C(=O)[C@H]12 | 68.8 |
| CCC1=C(OC(=O)N(CC)CC)N2C(=O)OC(=NCCc3c[nH]c4ccccc34)[C@]2(Cc2ccccc2)[C@H]2C1=CC[C@H]1C(=O)N(CC)C(=O)[C@H]12 | -7.04 |
| O=C(NCC1CCCO1)C(=O)N/N=C/c1c(F)cccc1Cl (centres undefined) | 5.59 |
| NC(N)=Nc1nc2ccccc2o1 | 4.74 |

| SMILES | inhibition [%] |
| --- | --- |
| CCCCN(C(=O)c1cnccn1)c1c(N)n(CCC)c(=O)[nH]c1=O | -6.33 |
| CCC(=O)c1ccc(OCC(O)CN2CCN(c3ccc(F)cc3)CC2)cc1 (centres undefined) | -1.98 |
| CCC(=O)c1ccc(OCC(O)CN2CCN(c3ccccn3)CC2)cc1 (centres undefined) | 4.67 |
| N#Cc1ccc(OCC(O)CN2CCN(CC(O)COc3ccc(C#N)cc3)CC2)cc1 (centres undefined) | -5.84 |
| OC(CN1CCN(c2ncc(C(F)(F)F)cc2Cl)CC1)c1ccccc1 (centres undefined) | 32.4 |
| O=[N+]([O-])c1cc([N+](=O)[O-])c(Oc2cc(F)ccc2F)cc1NN1CCCCC1 | 5.39 |
| O=C(NCCc1ccccc1)C(=O)c1cn(CC(=O)N2CCCC2)c2ccccc12 | -0.08 |
| COc1cc(NC(=O)c2cccnc2SC)cc(OC)c1OC | -4.5 |
| Cc1cccc(NC(=O)c2nc[nH]c2C(=O)N(C)Cc2ccccc2)c1 | 27.5 |
| COc1cc(OC)cc(C(=O)N[C@H](C(=O)NC23CC4CC(CC(C4)C2)C3)C(C)C)c1 | -8.25 |
| CCCCCN(C(=O)CCC(=O)OCCOc1cccc(C)c1)c1c(N)n(CCCC)c(=O)[nH]c1=O | 44.3 |
| CCOc1cc(Cl)c(NC(C)=O)cc1OCC | -1.54 |
| CCOc1cc(NC(=S)Nc2ccc(Cl)cc2)c(OCC)cc1NC(C)=O | -3.61 |
| CC(=O)c1cccc(NC(=O)C(C)OC(=O)c2ccc(Br)o2)c1 (centres undefined) | 4.17 |
| CCOC(=O)C1CCN(c2cc3c(cc2NC(=O)c2ccccc2F)n(C)c(=O)n3C)CC1 | 4.71 |
| CCOC(=O)C1CCN(c2cc3c(cc2NC(=O)c2ccccc2)n(C)c(=O)n3C)CC1 | -3.19 |
| CCc1ccc(NC(=O)C2C3C=CC(C4CC34)C2C(=O)O)cc1 (centres undefined) | 4.87 |
| CCCCCc1ccc(CC(=O)O)cc1 | -9.58 |
| CCCCCCNC(=O)C(=O)NCCc1ccc(Cl)cc1 | -8.55 |
| NS(=O)(=O)c1cc(C(=O)OC2CCOC2=O)ccc1Cl (centres undefined) | -0.59 |
| N/C(=N\OC(=O)c1ccc2c(c1)OCO2)c1ccc([N+](=O)[O-])cc1 | 0.35 |
| CS(=O)(=O)O/N=C1\CCCCC1c1ccc([N+](=O)[O-])cc1[N+](=O)[O-] (centres undefined) | 11.2 |
| COc1ncnc2c1sc1nc(-c3ccccc3)c3c(c12)CCCC3 | 2.95 |

| SMILES | inhibition [%] |
| --- | --- |
| CCN(CC)CCNc1ncnc2c1sc1nc(N3CCOCC3)c3c(c12)CCCC3 | 13.5 |
| Cc1nc(-c2c(C(=O)NNC(=O)Nc3c(C)cccc3C)noc2C)cs1 | -5.09 |
| COc1ccc(OC)c(C(=O)NC2CC(C)(C)Cc3c2cnn3-c2ccccc2)c1 (centres undefined) | 12.2 |
| CC(C)CC(=O)Nc1cccc(NC(=O)c2ccccc2Cl)c1 | 0.24 |
| COc1ccc(CSc2nc3ccccc3c(=O)[nH]2)cc1F | 2.06 |
| Cn1cc(C=C2C(=O)NC(=O)NC2=O)c2ccccc21 | -7.12 |
| COc1ccc(N2C(=O)NC(=O)/C(=C\c3cn(C)c4ccccc34)C2=O)cc1 | 3.04 |
| COC(=O)c1ccc(C(c2c(N)n(CC(C)C)c(=O)[nH]c2=O)N2CCN(c3ccccc3)CC2)cc1 (centres undefined) | 7.1 |
| CCOC(=O)CC(=O)CSc1nnc2c(n1)[nH]c1ccccc12 | 7.32 |
| COc1ccc(C2CC(c3c(Cl)cccc3Cl)n3nc(N)nc3N2)cc1 (centres undefined) | -4.95 |
| Cc1cc(C)nc(NC(=S)NC(=O)c2ccccc2)n1 | -0.74 |
| CC1CCN(C(=O)C2CCC(CNc3c(N4CCCCC4)c(=O)c3=O)CC2)CC1 (centres undefined) | -6.49 |
| O=C(C1CCC(CNc2c(N3CCCCC3)c(=O)c2=O)CC1)N1CCCC1 (centres undefined) | -1.43 |
| CC(=O)NCC1CCCN(C(=O)c2ccc(OC3CCN(Cc4ccccn4)CC3)cc2)C1 (centres undefined) | 8.85 |
| CC(Oc1ccc2c3c(c(=O)oc2c1)CCC3)C(=O)NC1CCN(Cc2ccccc2)CC1 (centres undefined) | 5.54 |
| O=C(NCc1ccccc1Cl)c1ccc(S(=O)(=O)Nc2cccc(C(F)(F)F)c2)cc1 | -11.7 |
| S=C(NCc1cccnc1)Nc1ccc(Oc2ccccc2)cc1 | 4.52 |
| Clc1ccc(-c2nc(N3CCCCC3)nc3ccccc23)cc1 | 8.31 |
| c1ccc(-c2nc(N3CCCCC3)nc3ccccc23)cc1 | 36.9 |
| COc1cc(OC)cc(C(=O)Nc2cccc(-c3ccc(N4CCOCC4)nn3)c2)c1 | -3.98 |
